From PubChem BioAssay
Calls of active or inactive are those of the source. Unless noted, the rule behind the calls is not given here.

Assays:
[1] = compound effects on lung adenocarcinoma cell viability – A549, calcein-AM fluorescence, 48 h, basal, profiling panel (AID 1162); conditions: higher = more signal; note: test concentration not given here
[2] = compound effects on differentiated 3T3-L1 adipocyte viability – cell-based, 3T3-L1 adipocytes, calcein-AM fluorescence, 48 h, basal, profiling panel (AID 1163); conditions: 3T3-L1 adipocytes viability, higher = more signal; note: test concentration not given here
[3] = compound effects on hepatocellular carcinoma cell viability – HepG2, calcein-AM fluorescence, 48 h, basal, profiling panel (AID 1164); conditions: higher = more signal; note: test concentration not given here
[4] = compound effects on multiple myeloma cell viability – MM1S, calcein-AM fluorescence, 48 h, basal, profiling panel (AID 1165); conditions: higher = more signal; note: test concentration not given here
[5] = calcein-AM signal in unstimulated myeloma cells – cell-based, calcein-AM fluorescence, 48 h, PK04 Diversity Set, profiling panel (AID 1166); conditions: RPMI8226 myeloma viability, higher = more signal;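 note: cells grown under basal conditions without added stimulus; test concentration not given here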
[6] = JC-1 mitochondrial signal, unstimulated HepG2 cells – cell-based, JC-1 fluorescence, 24 h, 100 nL compound, profiling panel (AID 1167); conditions: HepG2 mitochondrial potential, higher = more signal; note: test concentration not given here
[7] = JC-1 mitochondrial signal, unstimulated adipocytes – cell-based, JC-1 fluorescence, 3T3-L1 adipocytes, 24 h, 100 nL compound, profiling panel (AID 1168); conditions: JC-1 mitochondrial fluorescence, higher = more signal, called active from +8 up or from −8 down; note: test concentration not given here
[8] = JC-1 mitochondrial signal, unstimulated myeloma cells – cell-based, JC-1 fluorescence, RPMI8226, 24 h, 100 nL compound, profiling panel (AID 1169); conditions: JC-1 mitochondrial potential fluorescence, higher = more signal; note: test concentration not given here
[9] = JC-1 mitochondrial signal, unstimulated MM1S myeloma – cell-based, JC-1 fluorescence, 24 h, 100 nL compound, profiling panel (AID 1170); conditions: MM1S mitochondrial potential, higher = more signal; note: test concentration not given here
[10] = resazurin metabolic signal in A549 cells – cell-based, resazurin fluorescence, 24 h, PK04 Diversity Set, profiling panel (AID 1171); conditions: A549 viability, higher = more signal, called active from +8 up or from −8 down; note: test concentration not given here
[11] = resazurin metabolic signal in HepG2 cells – cell-based, resazurin fluorescence, 24 h, PK04 Diversity Set, profiling panel (AID 1172); conditions: HepG2 viability, higher = more signal; note: test concentration not given here
[12] = budding yeast growth changes without added modifier – OD600, strain BY4716, 24 h, basal condition, primary screen (AID 1173); conditions: S. cerevisiae BY4716 growth, OD600, 24 h; higher = more signal, called active from +8 up or from −8 down
[13] = viability profiling in MM1S myeloma cells – cell-based, resazurin fluorescence, basal, 24 h, PK04 Diversity Set, profiling panel (AID 1174); conditions: higher = more signal, called active from +8 up or from −8 down; note: test concentration not given here
[14] = target: Dihydroorotate dehydrogenase (quinone), mitochondrial (Plasmodium falciparum (isolate 3D7)) (UniProt Q08210); experiment: inhibition of P. falciparum DHODH – biochemical, C-terminal His tag, absorbance 600 nm, primary screen (AID 1175); conditions: PfDHODH enzyme, DCIP absorbance 600 nm; higher = more signal, called active from +8 up or from −8 down;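 note: recombinant parasite enzyme with a five histidine tag at its C terminus; test concentration not given here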
[15] = inhibition of PAO1 biofilm formation – strain PAO1, LB-PBS medium, absorbance 600 nm, primary screen (AID 1176); note: test concentration not given here; conditions: P. aeruginosa PAO1 growth/biofilm, A600, 12 h; higher = more signal
[16] = growth modulation of vineyard yeast isolate – strain RM11-1a, OD600, basal, 24 h, primary screen (AID 1177);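 note: cultures grown under basal conditions with no added stressor; test concentration not given here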; conditions: S. cerevisiae RM11-1a growth, OD600, 24 h; higher = more signal, called active from +8 up or from −8 down
[17] = growth of efflux-deficient E. coli DRC39 – strain DRC39, OD650, 24 h, E. coli filamentation inducers, primary screen (AID 1178);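 note: growth measured as culture turbidity by optical density at 650 nm; test concentration not given here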; conditions: E. coli DRC39 acrAB, higher = more signal, called active from +8 up or from −8 down
[18] = growth of efflux-deficient E. coli DRC39 – strain DRC39, OD650, 48 h, E. coli filamentation inducers, primary screen (AID 1179);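 note: screen aims at cell division blockers that make cells filament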; conditions: E. coli DRC39 delta-acrAB growth, higher = more signal, called active from +8 up or from −8 down
[19] = viability profiling in RPMI8226 myeloma cells – cell-based, resazurin fluorescence, basal, 24 h, PK04 Diversity Set, profiling panel (AID 1180); conditions: higher = more signal;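 note: RPMI8826 multiple myeloma cell line at 5000 cells per well; test concentration not given here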
[20] = target: E3 ubiquitin-protein ligase XIAP (Homo sapiens) (UniProt P98170); experiment: small molecules binding XIAP protein – biophysical, small-molecule microarray, fluorescence 635 nm, primary screen (AID 1181); conditions: higher = more signal;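 note: score merges 667 nm emission and signal to noise over triplicate slides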
E3 ubiquitin-protein ligase XIAP (Homo sapiens), sequence (P98170 whole entry, looked up): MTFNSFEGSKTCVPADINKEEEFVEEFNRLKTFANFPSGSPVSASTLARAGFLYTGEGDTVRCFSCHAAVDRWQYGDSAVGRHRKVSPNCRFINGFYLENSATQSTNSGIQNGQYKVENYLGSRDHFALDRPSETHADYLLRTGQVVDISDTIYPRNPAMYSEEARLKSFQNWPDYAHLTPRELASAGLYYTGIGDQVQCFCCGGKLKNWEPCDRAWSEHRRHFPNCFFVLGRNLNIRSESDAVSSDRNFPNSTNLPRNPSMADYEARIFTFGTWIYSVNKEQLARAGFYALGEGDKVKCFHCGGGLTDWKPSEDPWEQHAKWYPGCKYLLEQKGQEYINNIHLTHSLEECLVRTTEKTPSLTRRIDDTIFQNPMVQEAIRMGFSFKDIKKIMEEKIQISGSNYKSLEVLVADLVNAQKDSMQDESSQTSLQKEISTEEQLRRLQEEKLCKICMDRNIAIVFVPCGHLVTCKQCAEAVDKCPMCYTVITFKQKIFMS

Dihydroorotate dehydrogenase (quinone), mitochondrial (Plasmodium falciparum (isolate 3D7)), sequence (Q08210 whole entry, looked up): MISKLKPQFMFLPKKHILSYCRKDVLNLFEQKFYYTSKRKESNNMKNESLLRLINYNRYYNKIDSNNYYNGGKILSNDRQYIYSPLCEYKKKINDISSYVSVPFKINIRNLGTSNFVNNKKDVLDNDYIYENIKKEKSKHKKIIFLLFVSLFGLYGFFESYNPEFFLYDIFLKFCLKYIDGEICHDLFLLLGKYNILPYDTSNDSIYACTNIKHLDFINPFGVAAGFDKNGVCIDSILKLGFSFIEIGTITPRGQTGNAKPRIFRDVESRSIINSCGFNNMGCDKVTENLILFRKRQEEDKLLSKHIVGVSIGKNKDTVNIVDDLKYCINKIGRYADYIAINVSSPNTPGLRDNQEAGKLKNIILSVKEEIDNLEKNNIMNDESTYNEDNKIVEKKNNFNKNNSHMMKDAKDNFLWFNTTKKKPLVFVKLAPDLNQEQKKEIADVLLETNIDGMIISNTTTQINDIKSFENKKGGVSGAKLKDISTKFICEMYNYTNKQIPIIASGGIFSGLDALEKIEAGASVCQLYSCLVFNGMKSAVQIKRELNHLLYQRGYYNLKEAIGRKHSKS

| Structure (SMILES) | z-score [1] | z-score [2] | z-score [3] | z-score [4] | z-score [5] | z-score [6] | z-score [7] | z-score [8] | z-score [9] | z-score [10] | z-score [11] | z-score [12] | z-score [13] | composite z-score [14] | z-score [15] | z-score [16] | z-score [17] | z-score [18] | z-score [19] | composite z-score [20] |
| --- | --- | --- | --- | --- | --- | --- | --- | --- | --- | --- | --- | --- | --- | --- | --- | --- | --- | --- | --- | --- |
| CCOC(=O)[C@H](Cc1ccccc1)NC(=O)CCC1CC(OC(=O)NCc2cccc3ccccc23)CC2(CCCC(COC(=O)NCCc3ccccc3OC)O2)O1 (stereo not given in full) | -0.111 | -0.211 | -0.521 | -0.123 | -1.39 | 0.527 | -0.177 (inactive) | -0.0487 | -0.193 | 0.737 (inactive) | 0.942 | -1.14 (inactive) | 0.179 (inactive) | -0.561 (inactive) | 0.86 (inactive) | 0.166 (inactive) | 0.122 (inactive) | 0.0971 (inactive) | 0.0498 | -0.194 |
| CC(C)[C@@H](OCc1ccccc1)[C@H](C)CON=C1[C@H]2CCn3c(=O)n(-c4ccccc4)c(=O)n3[C@H]2[C@H](O)[C@@H]2O[C@H]12 | -0.27 | -0.104 | -1.31 | -2.72 | -2.22 | -2.12 | 0.197 (inactive) | -0.654 | -0.375 | -1 (inactive) | -0.486 | -1.96 (inactive) | -0.704 (inactive) | -1.78 (inactive) | -0.348 (inactive) | -0.402 (inactive) | 0.961 (inactive) | 0.876 (inactive) | -0.789 | -0.193 |
| O=C1[C@H]2CCn3c(=O)n(Cc4cc5c(cc4Cl)OCO5)c(=O)n3[C@H]2[C@H](O)[C@@H]2O[C@H]12 | 0.173 | -0.124 | -0.0111 | -1.72 | -0.518 | 0.039 | -0.275 (inactive) | 0.177 | -0.744 | -0.963 (inactive) | -0.581 | -0.0756 (inactive) | -1.3 (inactive) | -0.877 (inactive) | -0.838 (inactive) | 0.533 (inactive) | 0.552 (inactive) | 0.669 (inactive) | -1.3 | -0.146 |
| CCc1cc2c(nc1CC)CCN(CCC(C)=NOCC[C@@H]1C=C[C@H](OC(C)=O)[C@@H](COC(C)=O)O1)C2 | 0.34 | 0.63 | 0.679 | -0.47 | 0.123 | 1.45 | -1.32 (inactive) | 0.578 | -0.13 | 0.29 (inactive) | 0.0383 | 0.859 (inactive) | -0.123 (inactive) | 0.903 (inactive) | 0.122 (inactive) | 1.23 (inactive) | -0.157 (inactive) | -1.33 (inactive) | 0.154 | -0.212 |
| CC(CCN1CCCc2nc(C)c(C)cc21)=NO[C@H](C)c1cn([C@H](CO)Cc2ccccc2)nn1 | -0.385 | 0.849 | -0.456 | -0.0916 | -1.88 | 0.0197 | -2.16 (inactive) | 0.136 | 0.859 | -0.254 (inactive) | -0.325 | 0.454 (inactive) | 0.307 (inactive) | 1.27 (inactive) | -0.291 (inactive) | 0.512 (inactive) | -0.801 (inactive) | -0.922 (inactive) | 0.0883 | 0.0015 |
| CCOC(=O)[C@H](Cc1ccccc1)NC(=O)CCC1CC(OC(=O)NCCc2ccc(F)cc2)CC2(CCCC(COC(=O)NCc3cccc(C(F)(F)F)c3)O2)O1 (stereo not given in full) | -0.754 | 0.15 | -0.875 | -0.0822 | -1.82 | 0.502 | -0.306 (inactive) | 0.562 | 0.464 | 1.39 (inactive) | 0.134 | -0.0427 (inactive) | 0.853 (inactive) | -0.276 (inactive) | 0.544 (inactive) | 0.322 (inactive) | 0.141 (inactive) | 0.0159 (inactive) | 0.864 | -0.102 |
| COc1ccc(O[C@H]2C=C[C@@H](c3ccccc3)O[C@@H]2CON=C(C)CCN2CCCc3nc(C)c(C)cc32)cc1 | 0.0505 | -0.351 | -0.491 | -2.13 | -2.37 | 2.98 | -0.853 (inactive) | 0.414 | -0.294 | 0.154 (inactive) | 0.165 | -0.855 (inactive) | -0.662 (inactive) | -0.752 (inactive) | 0.699 (inactive) | -0.351 (inactive) | -0.321 (inactive) | -0.112 (inactive) | -0.164 | 2.22 |
| CCOC(=O)[C@H](CC(C)C)NC(=O)CCC1CC(OC(=O)NCc2ccc3c(c2)OCO3)CC2(CCCC(COC(=O)NCCc3ccccc3OC)O2)O1 (stereo not given in full) | -0.47 | -0.837 | 0.0138 | -1.32 | -0.312 | -0.828 | -0.104 (inactive) | -0.282 | -0.501 | 1.06 (inactive) | 0.686 | 0.594 (inactive) | -0.0143 (inactive) | -0.445 (inactive) | 0.614 (inactive) | -0.173 (inactive) | -0.163 (inactive) | -1.02 (inactive) | 0.512 | -0.102 |
